PubChem BioAssay (NCATS)
“And” between values parts separate entries of the source, which are not always exact repeats. Equal values may be shown once. Inconclusive results are not listed. The source made the active and inactive calls. Calls come from the whole dose curve; as a rule, active = well fitted inhibition curve with a large enough effect; inconclusive = small, poorly fitted or top-dose-only effect; inactive = flat fitted curve, though single readings scatter.

Legend:
GB4 = experiment: qHTS profiling for inhibitors of Plasmodium falciparum proliferation (AID 504749); conditions: P. falciparum in erythrocytes, SYBR Green DNA, 72 h; series mostly up to 28.7 µM
How it was run: (§1)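 SYBR Green fluorescence (ex 485 nm, em 535 nm) reports parasite DNA after 72 h compound exposure of infected red cells at 0.3% parasitemia, 2.5% hematocrit; signal normalized to 0.29 uM artemisinin and vehicle wells.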

ICS = experiment: as above; conditions: P. falciparum in erythrocytes, SYBR Green DNA, 72 h; series mostly up to 28.7 µM
How it was run: as §1

JCK = experiment: as above; conditions: P. falciparum in erythrocytes, SYBR Green DNA, 72 h; series mostly up to 28.7 µM
How it was run: as §1

N140 = experiment: as above; conditions: P. falciparum in erythrocytes, SYBR Green DNA, 72 h; series mostly up to 28.7 µM
How it was run: as §1

P93_24 = experiment: as above; conditions: P. falciparum in erythrocytes, SYBR Green DNA, 72 h; series mostly up to 28.7 µM
How it was run: as §1

P94_40 = experiment: as above; conditions: P. falciparum in erythrocytes, SYBR Green DNA, 72 h; series mostly up to 28.7 µM
How it was run: as §1

PAD = experiment: as above; conditions: P. falciparum in erythrocytes, SYBR Green DNA, 72 h; series mostly up to 28.7 µM
How it was run: as §1

PC49 = experiment: as above; conditions: P. falciparum in erythrocytes, SYBR Green DNA, 72 h; series mostly up to 28.7 µM
How it was run: as §1

SC27B = experiment: as above; conditions: P. falciparum in erythrocytes, SYBR Green DNA, 72 h; series mostly up to 28.7 µM
How it was run: as §1

TAB109 = experiment: as above; conditions: P. falciparum in erythrocytes, SYBR Green DNA, 72 h; series mostly up to 28.7 µM
How it was run: as §1

TAB113 = experiment: as above; conditions: P. falciparum in erythrocytes, SYBR Green DNA, 72 h; series mostly up to 28.7 µM
How it was run: as §1

TAB165 = experiment: as above; conditions: P. falciparum in erythrocytes, SYBR Green DNA, 72 h; series mostly up to 28.7 µM
How it was run: as §1

W2 = experiment: as above; conditions: P. falciparum in erythrocytes, SYBR Green DNA, 72 h; series mostly up to 28.7 µM
How it was run: as §1

CRL-7250 = normal cell line; experiment: Cytotoxic Profiling of Annotated Libraries Using Quantitative High-Throughput Screening (AID 1296008); conditions: Five cell lines viability, CellTiter-Glo ATP luminescence, 48-72 h; max response: active compounds read low; for max response: % is set by controls: 0 for no effect and ±100 for the full control effect
How it was run: (§2)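 Cells exposed to compounds for 48 or 72 hr at 37 degrees Celsius. Viability read as ATP-coupled luminescence with CellTiter-Glo after 10 min at room temperature.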

HaCat = experiment: as above; conditions: Five cell lines viability, CellTiter-Glo ATP luminescence, 48-72 h; max response: active compounds read low
How it was run: as §2

KB-3-1 = experiment: as above; conditions: Five cell lines viability, CellTiter-Glo ATP luminescence, 48-72 h; max response: active compounds read low
How it was run: as §2

HB3 = experiment: qHTS profiling for inhibitors of Plasmodium falciparum proliferation (AID 504749); conditions: P. falciparum in erythrocytes, SYBR Green DNA, 72 h; series mostly up to 28.7 µM
How it was run: as §1

PC26 = experiment: as above; conditions: P. falciparum in erythrocytes, SYBR Green DNA, 72 h; series mostly up to 28.7 µM
How it was run: as §1

PC15 = experiment: as above; conditions: P. falciparum in erythrocytes, SYBR Green DNA, 72 h; series mostly up to 28.7 µM
How it was run: as §1

HEK293 = experiment: Cytotoxic Profiling of Annotated Libraries Using Quantitative High-Throughput Screening (AID 1296008); conditions: Five cell lines viability, CellTiter-Glo ATP luminescence, 48-72 h; max response: active compounds read low; for max response: % is set by controls: 0 for no effect and ±100 for the full control effect
How it was run: as §2
Note: nearly all actives have a fitted effect of over 60% in size.
Potency is the fitted concentration of half-maximal effect.

CN1CCC(=C2c3ccccc3Sc3ccccc32)CC1
inactive: Potency (JCK) | Potency (PC49) | max response (CRL-7250) -1.99% | outcome (HaCat) | max response (KB-3-1) -16.3%
active: Potency (GB4) 3.38 µM | Potency (ICS) 5.62 µM | Potency (N140) 10 µM | Potency (P93_24) 10 µM | Potency (P94_40) 10 µM | Potency (PAD) 12.6 µM | Potency (SC27B) 11.2 µM | Potency (TAB109) 11.2 µM | Potency (TAB113) 11.2 µM | Potency (TAB165) 7.94 µM | Potency (W2) 2.13 µM

COc1ccc(CN2CCN(C(c3ccc(F)cc3)c3ccc(F)cc3)CC2)c(OC)c1OC
inactive: outcome (CRL-7250) | max response (HaCat) -19.9% | outcome (HaCat) | max response (KB-3-1) 6.7%
active: Potency (GB4) 9.53 µM | Potency (HB3) 11.2 µM | Potency (ICS) 2.24 µM | Potency (N140) 8.91 µM | Potency (P93_24) 7.94 µM | Potency (P94_40) 7.08 µM | Potency (PAD) 8.91 µM | Potency (PC26) 12 µM | Potency (SC27B) 10 µM | Potency (TAB109) 11.2 µM | Potency (TAB113) 8.91 µM | Potency (TAB165) 7.08 µM | Potency (W2) 3.38 µM

CC(=O)[C@H]1CC[C@H]2[C@@H]3C[C@H](C)C4=CC(=O)CC[C@]4(C)[C@H]3[C@@H](O)C[C@]12C
inactive: outcome (CRL-7250) | max response (HaCat) -3.2% | max response (KB-3-1) 30.5%

CC1(C)O[C@@H]2C[C@H]3[C@@H]4CCC5=CC(=O)CC[C@]5(C)[C@@]4(F)[C@@H](O)C[C@]3(C)[C@]2(C(=O)CCl)O1
inactive: max response (CRL-7250) 2.38% | outcome (HaCat) | max response (KB-3-1) 33.4%

CC(=O)Oc1ccc2c(c1)CC[C@@H]1[C@@H]2CC[C@]2(C)[C@@H](O)CC[C@@H]12
inactive: max response (CRL-7250) -2.1% | max response (HaCat) -1.57%

O=C(CCCN1CCC(O)(c2ccc(Br)cc2)CC1)c1ccc(F)cc1
inactive: Potency (SC27B) | max response (CRL-7250) 2.7% | max response (HaCat) -2.82% | max response (KB-3-1) 3.87%
active: Potency (GB4) 5.73 µM | Potency (ICS) 3.55 µM | Potency (PC49) 0.398 µM | Potency (TAB109) 3.16 µM | Potency (W2) 1.44 µM

CN(C/C=C/c1ccccc1)Cc1cccc2ccccc12
active: Potency (CRL-7250) 26.6 µM | Potency (HaCat) 21.1 µM
inactive: max response (KB-3-1) 4.5%

C[C@H]1C[C@H]2[C@@H]3CCC4=CC(=O)C=C[C@]4(C)[C@@]3(Cl)[C@@H](O)C[C@]2(C)[C@@]1(O)C(=O)CO
inactive: Potency (GB4) | Potency (HB3) | Potency (JCK) | Potency (N140) | Potency (P93_24) | Potency (P94_40) | Potency (PAD) | Potency (PC15) | Potency (PC26) | Potency (PC49) | Potency (SC27B) | Potency (TAB109) | Potency (TAB113) | Potency (TAB165) | Potency (W2) | outcome (CRL-7250) | max response (HaCat) -6.93% | max response (KB-3-1) 6.92%

CC(=O)N/N=C/c1ccc([N+](=O)[O-])o1
active: Potency (ICS) 5.62 µM | Potency (N140) 12.6 µM | Potency (TAB109) 6.31 µM | Potency (TAB165) 12.6 µM
inactive: Potency (PC26) | Potency (PC49) | max response (CRL-7250) -0.507% | outcome (HaCat) | max response (KB-3-1) -2.33%

COc1cc2c(cc1OC)[C@@H]1CC(=O)[C@@H](CC(C)C)CN1CC2
inactive: max response (CRL-7250) -4.44% | max response (HaCat) -0.956% | max response (KB-3-1) 20.8%

CC(=O)c1ccc2c(c1)N(CCCN1CCC(CCO)CC1)c1ccccc1S2
inactive: Potency (HB3) | Potency (JCK) | Potency (N140) | Potency (P94_40) | Potency (PAD) | Potency (PC15) | Potency (PC49) | Potency (SC27B) | Potency (TAB109) | Potency (TAB113) | Potency (TAB165) | max response (CRL-7250) -7.11% | outcome (HaCat) | max response (KB-3-1) -5.25%
active: Potency (W2) 1.02 µM

CCOC(=O)[C@H](CCc1ccccc1)N[C@@H](C)C(=O)N1Cc2ccccc2C[C@H]1C(=O)O
inactive: max response (CRL-7250) -9.56% | outcome (HaCat) | max response (KB-3-1) 21.9%

O=C(OCC(O)CO)c1ccccc1Nc1ccnc2cc(Cl)ccc12 (centres undefined)
inactive: outcome (CRL-7250) | max response (HaCat) -6.51% | max response (KB-3-1) 1.57%

CC(=O)Oc1ccc(C(c2ccc(OC(C)=O)cc2)c2ccccn2)cc1
active: Potency (PC49) 7.08 µM
inactive: Potency (GB4) | Potency (HB3) | Potency (ICS) | Potency (N140) | Potency (P93_24) | Potency (P94_40) | Potency (PAD) | Potency (PC15) | Potency (PC26) | Potency (SC27B) | Potency (TAB109) | Potency (TAB113) | Potency (TAB165) | Potency (W2) | max response (CRL-7250) -7.93% | max response (HaCat) -0.175% | max response (KB-3-1) -5.6%

CN=C(NC#N)NCCSCc1csc(N=C(N)N)n1
inactive: Potency (GB4) | Potency (HB3) | Potency (ICS) | Potency (JCK) | Potency (N140) | Potency (P93_24) | Potency (P94_40) | Potency (PAD) | Potency (PC15) | Potency (PC26) | Potency (PC49) | Potency (SC27B) | Potency (TAB113) | Potency (TAB165) | Potency (W2) | max response (CRL-7250) 1.65% | max response (HaCat) 3.38%

OC(CCN1CCCCC1)(c1ccccc1)c1ccccc1
active: Potency (GB4) 6.75 µM | Potency (ICS) 12.6 µM | Potency (P94_40) 10 µM | Potency (TAB113) 8.91 µM | Potency (TAB165) 14.1 µM | Potency (W2) 4.26 µM
inactive: Potency (HB3) | outcome (CRL-7250) | outcome (HaCat) | max response (KB-3-1) 16.8%

C/C=C(/C(=C/C)c1ccc(O)cc1)c1ccc(O)cc1
inactive: max response (CRL-7250) 1.03% | max response (HaCat) -0.716% | max response (KB-3-1) -11.5%

c1ccc(CNCCNCc2ccccc2)cc1
active: Potency (PC49) 3.55 µM | Potency (W2) 4.26 µM
inactive: Potency (HB3) | Potency (JCK) | max response (CRL-7250) -8.49% | outcome (HaCat) | max response (KB-3-1) -3.68%

COc1cc(/C=C/C(=O)O[C@H]2CC[C@]34C[C@]35CC[C@]3(C)[C@@H]([C@H](C)CCC=C(C)C)CC[C@@]3(C)[C@@H]5CC[C@H]4C2(C)C)ccc1O
inactive: max response (HEK293) 2.65% | outcome (HaCat) | max response (KB-3-1) 0.76% and -6.22%

CCCCOc1ccc(C(=O)CCN2CCCCC2)cc1
inactive: Potency (GB4) | Potency (HB3) | Potency (ICS) | Potency (JCK) | Potency (N140) | Potency (P93_24) | Potency (P94_40) | Potency (PAD) | Potency (PC15) | Potency (PC26) | Potency (PC49) | Potency (SC27B) | Potency (TAB109) | Potency (TAB113) | Potency (TAB165) | outcome (HaCat) | max response (KB-3-1) 0.445%

O=C(COc1ccc(Cl)cc1)N1CCN(Cc2ccc3c(c2)OCO3)CC1
inactive: Potency (GB4) | Potency (HB3) | Potency (ICS) | Potency (JCK) | Potency (N140) | Potency (P93_24) | Potency (P94_40) | Potency (PAD) | Potency (PC15) | Potency (PC26) | Potency (PC49) | Potency (SC27B) | Potency (TAB109) | Potency (TAB113) | Potency (TAB165) | Potency (W2) | max response (CRL-7250) -27.2% | max response (KB-3-1) -11.1%

C[C@@H]1C[C@H]2[C@@H]3C[C@H](F)C4=CC(=O)C(Cl)=C[C@]4(C)[C@@]3(F)[C@@H](O)C[C@]2(C)[C@@]1(O)C(=O)CO
inactive: max response (HaCat) 2.77% | max response (KB-3-1) 11.7%
